Screens from PubChem.
PINK1 expr mod: changes PINK1 expression; PINK1 immunofluorescence, high-content cytometry, 24 h; Potency, µM (titrated, usually from 76.6 µM), actives largely listed as activators; 410,000 compounds, 0.2% hits; active = well fitted activation curve with a large enough effect; inconclusive = small, poorly fitted or top-dose-only effect; cell line not stated here; also: nearly all actives have a fitted effect of over 65% in size
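PINK1 protein, normally rapidly degraded, was detected by immunofluorescence after 24 hour compound treatment of a stable cell line. Titration data (5 concentrations) came from laser-scanning cytometry, with CCCP-treated wells as controls.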
KB-V1 MDR tox: KB-V1 MDR subline cytotoxicity; AID 1347076; KB-V1 MDR cells viability, CellTiter-Glo, 72 h; 400,000 compounds, 3.4% hits; Potency, µM (top dose mostly 46.1 µM), usual class: cytotoxic; also: nearly all actives have a fitted effect of over 60% in size
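Drug-selected KB-V1 cells, grown in DMEM lacking phenol red with 10% FBS, receive compound titrations; after three days at 37 degrees C, surviving cell ATP is quantified by CellTiter-Glo luminescence and responses normalized and curve-fitted.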
KB-3-1 tox: kills parental KB-3-1 adenocarcinoma cells; KB-3-1 viability, CellTiter-Glo ATP luminescence, 72 h; AID 1347075; Potency, µM (top dose mostly 46.1 µM), usual class: cytotoxic; 400,000 compounds, 1.4% hits; also: nearly all actives have a fitted effect of over 60% in size
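Cytotoxicity measured as CellTiter-Glo luminescence after 72 h at 37 C. Compound titrations were pinned onto drug-naive KB-3-1 parental adenocarcinoma cells grown in DMEM with 10% FBS, and normalized data fitted to concentration-response curves.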
ALOX12 inh: inhibitors of human 12S-lipoxygenase ALOX12 | P18054 | purified 12hLO, xylenol orange hydroperoxide absorbance | Potency, µM (titrated, usually from 108 µM), most hits filed as inhibitors | 580,000 compounds, 1.1% hits | AID 1671190
Target sequence (P18054 whole entry, looked up): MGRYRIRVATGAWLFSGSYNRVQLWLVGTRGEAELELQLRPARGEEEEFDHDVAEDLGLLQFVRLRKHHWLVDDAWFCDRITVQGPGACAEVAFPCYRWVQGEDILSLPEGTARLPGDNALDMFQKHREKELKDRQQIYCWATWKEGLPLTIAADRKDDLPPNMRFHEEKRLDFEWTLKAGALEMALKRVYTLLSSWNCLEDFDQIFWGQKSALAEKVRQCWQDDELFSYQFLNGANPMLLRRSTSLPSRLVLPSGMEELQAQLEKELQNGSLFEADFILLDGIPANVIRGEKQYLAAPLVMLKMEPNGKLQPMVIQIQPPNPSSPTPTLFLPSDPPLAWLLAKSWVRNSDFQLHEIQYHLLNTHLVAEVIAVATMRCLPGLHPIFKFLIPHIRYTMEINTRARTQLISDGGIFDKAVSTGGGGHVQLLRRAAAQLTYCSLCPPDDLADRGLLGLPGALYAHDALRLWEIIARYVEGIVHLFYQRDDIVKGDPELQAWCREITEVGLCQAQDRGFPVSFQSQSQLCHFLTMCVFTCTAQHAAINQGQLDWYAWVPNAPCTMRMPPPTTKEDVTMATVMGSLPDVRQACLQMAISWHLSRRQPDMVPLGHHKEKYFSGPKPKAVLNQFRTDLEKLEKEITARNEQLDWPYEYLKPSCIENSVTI
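Hydroperoxide product was detected by ferrous iron/xylenol orange as the 573 to 405 nm absorbance ratio. Arachidonic acid at 40 uM (final) was turned over for 30 min at room temperature by 150 nM human 12hLO, pH 7.0 Hepes buffer, after 15 min compound preincubation.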
MCF10A rerep: DNA re-replication induction in MCF 10a cells; Potency, µM (doses to about 46.1 µM), actives largely listed as activators; 350,000 compounds, 2.9% hits; MCF 10A DNA re-replication, Hoechst nuclear intensity, 48 h; also: nearly all actives have a fitted effect of over 50% in size
SW480 rereplic: induces DNA re-replication in SW480 colon adenocarcinoma cells | SW480 DNA re-replication, Hoechst DNA content imaging, 48 h | Potency, µM (doses to about 46.1 µM), usual class: activators | 340,000 compounds, 1.8% hits | AID 624297; also: nearly all actives have a fitted effect of over 55% in size
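Per well, 250 cells were exposed to pinned compound for 48 hr. Nuclear DNA was visualised with Hoechst (40 min, 37 C) and total object intensity recorded by fluorescence scanning.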
Hits are given with their value; ! = not active in a repeat; [ ] = dose if it differs, or a comment. Sampled rows, rich in hits. Any-hit rate of the full collection: about 5.8%. Unless noted, calls follow the shape of the dose curve; as a rule, active = well fitted curve in the direction sought with a large enough effect; inconclusive = small, poorly fitted or top-dose-only effect, or another doubt; inactive = no such curve, though single readings can be large; an effect the other way counts as inactive or inconclusive.

How did Cc1ccc(C(CC(=O)c2ccco2)SCCO)cc1 (centres undefined) do in these assays?
PINK1 expr mod: inactive; KB-V1 MDR tox: inconclusive; KB-3-1 tox: inactive; ALOX12 inh: inactive; MCF10A rerep: inconclusive; SW480 rereplic: inconclusive

Results for O=C(COc1cc(O)c2c(=O)cc(-c3ccccc3)oc2c1)Nc1cccc(O)c1 ?
ALOX12 inh: inactive

Results for O=c1nccc(N/N=C/c2ccccc2O)[nH]1 ?
PINK1 expr mod: inactive; KB-V1 MDR tox: inactive; KB-3-1 tox: 6.5µM; ALOX12 inh: inactive; MCF10A rerep: inactive; SW480 rereplic: inconclusive

How did Cc1cc(C(C)(C)c2ccc(OC(=O)c3ccccc3F)c(C)c2)ccc1OC(=O)c1ccccc1F do in these assays?
ALOX12 inh: inactive

How did NCC(=O)NCC(=O)OCc1ccccc1 do in these assays?
PINK1 expr mod: inactive; KB-V1 MDR tox: inactive; KB-3-1 tox: inactive; ALOX12 inh: inactive; MCF10A rerep: 1µM; SW480 rereplic: inactive

Results for C=Cc1ccc(Cn2c(C(=O)O)c(CNCc3ccc(F)cc3)c3ccc(C)cc32)cc1 ?
PINK1 expr mod: inactive; KB-V1 MDR tox: inactive; KB-3-1 tox: 7.3µM; ALOX12 inh: inconclusive

How did Cc1cccc(N2C(=O)CS(=O)(=O)C23C(=O)N(Cc2c(F)cccc2Cl)c2ccccc23)c1 (centres undefined) do in these assays?
PINK1 expr mod: inactive; KB-V1 MDR tox: 5.8µM; KB-3-1 tox: inactive; ALOX12 inh: inactive

How did Clc1ccc(-c2cc3ccccn3c2)cc1 do in these assays?
ALOX12 inh: 4µM

How did C/C(=N\Nc1cc(N2CCCCC2)nc(C)n1)c1ccc(Br)cc1 do in these assays?
PINK1 expr mod: inactive; KB-V1 MDR tox: inconclusive; KB-3-1 tox: inconclusive; ALOX12 inh: inconclusive; MCF10A rerep: 11.6µM; SW480 rereplic: inconclusive

What do the screens show for `CCCCc1ccc(NC(=S)Nc2ccc(Cl)c(S(=O)(=O)N(C)C)c2)cc1`?
PINK1 expr mod: inconclusive; KB-V1 MDR tox: 23µM; KB-3-1 tox: inconclusive; ALOX12 inh: 45µM; MCF10A rerep: inconclusive; SW480 rereplic: inactive

How did CCC(=O)Nc1nn(CC(C)C)c2nc3ccc(C)cc3cc12 do in these assays?
PINK1 expr mod: inactive; KB-V1 MDR tox: inactive; KB-3-1 tox: inactive; ALOX12 inh: inactive; MCF10A rerep: inconclusive; SW480 rereplic: 18.4µM

How did C[S+](=O)([O-])N1Cc2ccccc2CC2(CCCCN2CC2CCOCC2)C1 (centres undefined) do in these assays?
ALOX12 inh: inactive[6.33 µM]

Results for CSc1cc(-c2ccc(Cl)cc2)c(C(=O)NN)s1 ?
PINK1 expr mod: inactive; KB-V1 MDR tox: 8.2µM; KB-3-1 tox: inconclusive; ALOX12 inh: inactive; MCF10A rerep: inconclusive; SW480 rereplic: inconclusive

Results for Cc1ccc2nc(-c3ccc(Cl)cc3)cc(C(=O)NCc3ccncc3)c2c1 ?
ALOX12 inh: inactive

What do the screens show for `N#Cc1ccc(CCC(=O)NCc2cccnc2)cc1`?
ALOX12 inh: inactive

What do the screens show for `CNS(=O)(=O)c1cc(NS(=O)(=O)c2cc(Cl)cc(Cl)c2)ccc1C`?
ALOX12 inh: inactive

What do the screens show for `Cc1[nH]c2ccccc2c1C(O)CN1CCN(c2cccc(C(F)(F)F)c2)CC1` (centres undefined)?
PINK1 expr mod: inactive; KB-V1 MDR tox: inconclusive; KB-3-1 tox: 14.6µM; ALOX12 inh: inconclusive; MCF10A rerep: inconclusive; SW480 rereplic: inactive[9.22 µM]

What do the screens show for `Cn1c(=O)[nH]c(=O)c2c1nc([N+](=O)[O-])n2Cc1ccccc1`?
PINK1 expr mod: inactive; KB-V1 MDR tox: inconclusive; KB-3-1 tox: inconclusive; ALOX12 inh: inactive; MCF10A rerep: 2.1µM; SW480 rereplic: inactive

How did Cc1ccc(NC(=O)Nc2ccc3nc(NS(=O)(=O)c4ccccc4)sc3c2)cc1 do in these assays?
ALOX12 inh: inactive

How did O=C(CCN1C(=O)/C(=C/c2cccs2)SC1=S)N1CCCCC1 do in these assays?
PINK1 expr mod: inactive; KB-V1 MDR tox: inconclusive; KB-3-1 tox: inconclusive; ALOX12 inh: inactive; MCF10A rerep: inconclusive; SW480 rereplic: 23µM

How did S=C(Nc1ccccc1)Nc1ccc(Cl)cn1 do in these assays?
PINK1 expr mod: inactive; KB-V1 MDR tox: inactive; KB-3-1 tox: inactive; MCF10A rerep: inactive; SW480 rereplic: inactive

What do the screens show for `CCOc1cc(/C=C/c2ccc3cccc([N+](=O)[O-])c3n2)ccc1OCC(=O)N(C)C`?
PINK1 expr mod: inactive; KB-V1 MDR tox: 18µM; KB-3-1 tox: inconclusive; ALOX12 inh: inactive; MCF10A rerep: inactive; SW480 rereplic: inconclusive

What do the screens show for `CCC(=O)N1CCN(c2ccc(Cl)cc2NC(=O)c2ccc([N+](=O)[O-])o2)CC1`?
PINK1 expr mod: inactive; KB-V1 MDR tox: inactive; KB-3-1 tox: inactive; ALOX12 inh: inactive; MCF10A rerep: inconclusive; SW480 rereplic: 9.2µM

How did COc1cc(OC)cc(C(=O)Nc2nc(CC(=O)NCc3ccccc3OC)cs2)c1 do in these assays?
PINK1 expr mod: inactive; KB-V1 MDR tox: 16µM; KB-3-1 tox: inactive; ALOX12 inh: inconclusive; MCF10A rerep: inconclusive; SW480 rereplic: inactive

Results for Cc1ccc(N2N=C(c3ccccc3)CCC2=O)cc1 ?
ALOX12 inh: inactive

How did O=C(COc1cccc(Cl)c1)Nc1ccccc1N1CCCCC1 do in these assays?
PINK1 expr mod: inconclusive; KB-V1 MDR tox: inconclusive; KB-3-1 tox: inactive; ALOX12 inh: inactive; MCF10A rerep: 18µM; SW480 rereplic: inactive

Results for Cc1ccccc1-n1ncc2c1NC(=O)CC21C(=O)Nc2cccc(Cl)c21 (centres undefined) ?
ALOX12 inh: inactive

How did Cc1ccc(OCc2nnc(SCC(=O)Nc3cccc4ccccc34)n2-c2ccccc2)cc1 do in these assays?
PINK1 expr mod: inactive; KB-V1 MDR tox: inconclusive; KB-3-1 tox: inactive; ALOX12 inh: inactive; MCF10A rerep: 18µM; SW480 rereplic: inactive

What do the screens show for `O=C(/C=C/C=C/c1ccco1)c1ccc(N2CCOCC2)cc1`?
ALOX12 inh: 5.01µM

Results for CCc1nc2sc3ccccc3c(=O)c2c(=O)n1CCOC ?
PINK1 expr mod: inactive; KB-V1 MDR tox: inactive; KB-3-1 tox: inactive; ALOX12 inh: inactive; MCF10A rerep: inactive; SW480 rereplic: inactive

How did c1csc(CNc2ccnc(-c3ccoc3)n2)c1 do in these assays?
PINK1 expr mod: inactive; ALOX12 inh: 13µM

How did CN1C(C(=O)N2CCN(c3ccccc3)CC2)=CC(c2ccc(F)cc2)=NS1(=O)=O do in these assays?
ALOX12 inh: inactive

How did CSCC[C@@H]1NC(=O)c2cc(NC(=O)c3cccc4c3ccn4C)ccc2NC1=O do in these assays?
ALOX12 inh: inactive
